Mot1-301 SUMO: yeast Mot1-301 growth rescue at high temperature, primary screen, SUMOylation pathway inhibitor project, S. cerevisiae, ATP luminescence, 38.5C | growth rescue, % at 18.8 µM | 320,000 compounds, 1% hits | AID 2716, 2010 | S. cerevisiae Mot1-301 growth rescue; percent above DMSO median, 100 means doubled;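 active = every valid replicate shows activation above 250% relative to neutral control wells; inactive = the rest, any valid replicate at or below 250%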;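 note: OY570 slx delta 5 strain wells were the positive control but not used for scaling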
Efflux pump mplx: inhibitors of Candida efflux pumps in yeast, primary screen, S. cerevisiae, Nile Red, multiplex. S. cerevisiae Candida pump triplex. inhibition, % at 10 µM. 330,000 compounds, 0.44% hits. AID 485275, 2010;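 active = plate passing quality check with inhibition over a set limit, or well fluorescence over plate mean plus 4 SD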;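 note: Nile Red retained in pooled yeast measured as flow cytometry median fluorescence; 0% = buffer negative control and 100% = Enniatin B positive control; higher means more Nile Red kept so more efflux inhibition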
HGIII-sPLA2 inh: human group III sPLA2 inhibitors, primary screen, biochemical, QFRET, BODIPY PC-A2 liposome substrate; Group 3 secretory phospholipase A2 (Homo sapiens), Q9NZ20; QFRET BODIPY PC-A2 liposome hydrolysis, fluorescence; inhibition, % at 12.2 µM; 370,000 compounds, 0.56% hits; AID 743126, 2013;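 active = inhibition above mean plus 3 SD of compounds lying within the high and low control bounds, cut at about 19% in these data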;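 note: 0% = median of test compound wells and 100% = no enzyme DMSO wells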
Target sequence (Q9NZ20 whole entry, looked up): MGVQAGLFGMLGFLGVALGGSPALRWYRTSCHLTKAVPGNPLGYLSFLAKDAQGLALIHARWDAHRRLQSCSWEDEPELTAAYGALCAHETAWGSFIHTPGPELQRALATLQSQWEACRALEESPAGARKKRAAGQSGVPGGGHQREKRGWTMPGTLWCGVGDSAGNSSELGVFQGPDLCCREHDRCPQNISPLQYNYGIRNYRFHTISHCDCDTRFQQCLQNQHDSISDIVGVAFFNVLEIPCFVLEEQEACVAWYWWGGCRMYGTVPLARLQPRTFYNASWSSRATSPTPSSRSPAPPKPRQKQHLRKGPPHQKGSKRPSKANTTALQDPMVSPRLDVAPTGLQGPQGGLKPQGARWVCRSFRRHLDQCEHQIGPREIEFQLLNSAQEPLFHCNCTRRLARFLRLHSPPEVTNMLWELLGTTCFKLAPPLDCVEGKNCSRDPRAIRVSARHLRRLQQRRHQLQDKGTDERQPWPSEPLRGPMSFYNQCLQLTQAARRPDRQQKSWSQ
SKN-1 block: suppressors of acrylamide-induced Pgst-4::GFP reporter in worms, primary screen, SKN-1 inhibitor project, whole organism, uHTS, GFP/RFP fluorescence ratio, strain VP596; C. elegans VP596 Pgst-4::GFP/RFP ratio, 24 h; inhibition, % at 21.8 µM; 360,000 compounds, 0.49% hits;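 active = interference check ratio from 0.5 to 1.5 plus GFP to RFP signal ratio inhibition reaching or exceeding a fixed threshold, cut at about 30% in these data, passing the limit was not always enough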
Yeast cmpd fluor: counter-screen for efflux pump inhibitors: compound fluorescence | shares compounds with Efflux pump mplx | S. cerevisiae AD/pABC3, flow cytometry | fluorescence ratio to DMSO, % at 10 µM | 1,700 compounds, 4% hits | AID 588517;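 active = fluorescence ratio to DMSO above its plate's cutoff, the plate mean ratio plus 5 SD, cut at about 210% in these data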;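 note: unstained yeast with no Nile Red so the signal is compound autofluorescence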
Mdr1 pump inh: inhibitors of Candida albicans Mdr1 efflux, confirmation, flow cytometry, singleplex, Cherry Pick1 set | shares compounds with Efflux pump mplx | 1,700 compounds, 1% hits | S. cerevisiae AD/CaMDR1, Nile Red efflux | inhibition, % at 10 µM; in the data active = inhibition above about 26%;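 note: 0% = DMSO vehicle and 100% = reference inhibitor; higher means more Nile Red retained so more efflux inhibition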
Cdr2 pump inh: inhibitors of Candida albicans Cdr2 efflux pump, confirmation, S. cerevisiae AD/CaCDR2, flow cytometry, cherry pick 1, singleplex. shares compounds with Efflux pump mplx. Nile Red retention. Nile Red retention ratio vs DMSO, % at 10 µM. 1,700 compounds, 4% hits. AID 588520, 2011; in the data active = Nile Red retention ratio vs DMSO above about 190%;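 note: higher ratio means more blocking of Cdr2 efflux of the dye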
CaCdr1 efflux inh: inhibitors of Candida albicans Cdr1 efflux pump, confirmation, S. cerevisiae AD/CaCDR1, flow cytometry, cherry pick 1, singleplex; inhibition, % at 10 µM; 1,700 compounds, 1% hits; Nile Red efflux; shares compounds with Efflux pump mplx; AID 588522, 2011;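 active = inhibition above the screen-wide mean plus twice its standard deviation, cut at about 32% in these data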
The depositor's hits bear a star; i = inactive; x = no result shown. An excerpt weighted towards active compounds, which were near 2.2% of everything screened.

SMILES	Mot1-301 SUMO	Efflux pump mplx	HGIII-sPLA2 inh	SKN-1 block	Yeast cmpd fluor	Mdr1 pump inh	Cdr2 pump inh	CaCdr1 efflux inh
O=C(CSc1n[nH]c(=O)[nH]c1=O)Nc1ccc(SC(F)F)cc1	-2	0	0	16	x	x	x	x
CCOC(=O)C(NC(=O)c1cccc(Cl)c1)(Nc1nnc(C)s1)C(F)(F)F (configuration not stated)	-17	9.7*	5	2	106	0	108	0
CCOc1ncccc1C(=O)OCc1ccc(C(=O)OC)cc1	-19	1.4*	-2	-7	118	0	123	0
CCc1ccc(C(=O)NCc2ccc(Cl)cc2Cl)cc1	7	0	-2	17	x	x	x	x
O=C(c1ccoc1)N1CCC2(CC1)Oc1ccc(Cl)cc1C(=O)C21CC(c2ccc(Cl)cc2)=NO1 (configuration not stated)	-7	0	-1	15	103	0	94	0
COc1ccc(CNC(=O)c2cc3c(s2)CN(Cc2ccccc2)C3)cc1	3	0.5*	-6	-12	99	0	100	0
Nc1cc2c(cc1C(=O)c1cccc(Br)c1)OCCO2	17	0.6*	6	2	100	0	104	0
CC1CCN(C(=O)c2ccc3c(c2NCCO)C(=O)c2ccccc2C3=O)CC1	71	0	6	11	x	x	x	x
O=C(Cc1ccc(-c2ccccc2)cc1)NCc1cccnc1	i	0	3	17	x	x	x	x
C/C(=N\Nc1cc(C(F)(F)F)ccc1Cl)c1ccncc1	5	0	2	10	x	x	x	x
COC(=O)NCc1ccc(S(=O)(=O)N2CCOCC2)cc1	7	0.5*	0	6	95	0	106	0
Cc1nn(-c2ccccc2)c2c1C(c1ccc([N+](=O)[O-])cc1)N1C(=N2)C(=O)Nc2ccccc21 (configuration not stated)	-23	0	-27	5	99	0	87	0
Nc1ccc2c3c(cccc13)CC2	16	1.8*	-46	3	122	0	121	0
Nc1ccc(C(=O)OCC(=O)Nc2cc([N+](=O)[O-])ccc2F)cc1	5	0	5	5	x	x	x	x
CCOC(=O)C1CCc2c(ccc3ccccc23)N1CCC#N (configuration not stated)	x	x	10	-15	x	x	x	x
Cc1c(-c2cccc(Cl)c2)nc2ccccc2c1C(=O)OC/C(O)=C(\C#N)c1nc2ccccc2[nH]1	-10	2.5*	-2	7	108	1	116	1
COC(=O)N1C[C@H](Oc2ncccn2)[C@H]2C[C@@H]1c1ccccc1O2	x	x	9	x	x	x	x	x
COc1ccccc1N1CCN(C(=O)c2cc(-c3cccs3)on2)CC1	28	0.7*	-7	14	100	0	123	0
O=C(c1ccoc1)N1CCC2(CC1)Oc1ccc(F)cc1C(=O)C21CC(c2ccc(Cl)cc2)=NO1 (configuration not stated)	-20	5.5*	-1	12	107	7	110	53*
CN1/C(=C\C(=S)NC(=O)c2ccccc2Cl)C(C)(C)c2ccccc21	-15	0	18	53	x	x	x	x
O=C(N/N=C/c1cccc(F)c1)c1c(O)c2c([nH]c1=O)CCCC2	-2	8.9*	4	3	84	0	100	0
CN(C)c1ncnc2c1ncn2[C@H]1CN(Cc2cccs2)C[C@@H](CO)O1	x	x	-5	7	x	x	x	x
C[C@@H]1ON(C)[C@H]2C[C@H]3c4[nH]c5cccc(Br)c5c4CCN3C(=O)[C@@H]12	x	x	-9	x	x	x	x	x
Cc1ccc(C(=O)NCCN2CCC(n3c(=O)[nH]c4ccccc43)CC2)cc1F	x	x	9	-6	x	x	x	x
CCOC(=O)[C@@]12CN(C(=O)OC(C)(C)C)CC=C1N(Cc1ccc(OC)cc1)C(=O)[C@H]2CC(=O)NCCC(C)C	x	x	-3	x	x	x	x	x
SMILES	Mot1-301 SUMO	Efflux pump mplx	HGIII-sPLA2 inh	SKN-1 block	Yeast cmpd fluor	Mdr1 pump inh	Cdr2 pump inh	CaCdr1 efflux inh
Cc1ccccc1OCCNc1cc(N2CCN(CCO)CC2)ccc1[N+](=O)[O-]	11	19*	-10	6	107	0	95	0
Cc1ccc2nc(SCC(=O)N3c4ccccc4CC3C)c(C)cc2c1 (configuration not stated)	19	112*	14	-3	103	0	104	0
CCOC(=O)C1CCCN(C(=O)/C=C/c2cc(OC)c(OC)c(OC)c2)C1 (configuration not stated)	3	0	-4	4	x	x	x	x
COc1ccc(CN2CCNC(=O)C2CC(=O)N2CCCN(C(C)=O)CC2)c(OC)c1 (configuration not stated)	-10	0	-1	13	x	x	x	x
COc1ccc(C(=O)Nc2nccs2)cc1OC	22	0	3	-11	x	x	x	x
COCCN(C(=O)c1ccccc1F)c1nnc(-c2ccc(OC)cc2)s1	-1	0	-7	5	x	x	x	x
CC(C)C(C(=O)O)N1C(=O)/C(=C/C=C/c2ccco2)SC1=S (configuration not stated)	23	1.2*	x	24	135	0	161	0
CC(C)(C)C(=O)CSc1nc2c(c(-c3cccs3)c1C#N)CCC2	27	0.5*	-3	6	105	0	110	0
Fc1ccc(CN2CCN(c3ncnc4scc(-c5ccccc5)c34)CC2)cc1	38	1.7*	-7	3	100	0	93	0
COc1ccc(CCC(=O)NNC(=O)c2cc(Cl)ccc2OC)cc1	46	0	-6	-1	x	x	x	x

High-throughput results from PubChem.
